Several values for one entry are separate records, joined by “and”; a condition that tells them apart may be missing. Identical values can stand only once. The campaign covered roughly 390,000 compounds. About 820 (0.21%) were called active. Roughly 3% stayed inconclusive and do not appear here. Calls follow the shape of the dose curve; as a rule, active = well fitted inhibition curve with a large enough effect; inconclusive = small, poorly fitted or top-dose-only effect, or another doubt; inactive = no such curve, though single readings can be large or run the other way. Only a selection was taken, and actives are over-represented in it overall. Where a structure was tested more than once in an assay, its records may differ in their call.
% is scaled to controls: 0 for no effect and ±100 for the full control effect; potency is read from the fitted curve at half-maximal effect.

Histone acetyltransferase KAT2A (Homo sapiens), sequence (Q92830 whole entry, looked up): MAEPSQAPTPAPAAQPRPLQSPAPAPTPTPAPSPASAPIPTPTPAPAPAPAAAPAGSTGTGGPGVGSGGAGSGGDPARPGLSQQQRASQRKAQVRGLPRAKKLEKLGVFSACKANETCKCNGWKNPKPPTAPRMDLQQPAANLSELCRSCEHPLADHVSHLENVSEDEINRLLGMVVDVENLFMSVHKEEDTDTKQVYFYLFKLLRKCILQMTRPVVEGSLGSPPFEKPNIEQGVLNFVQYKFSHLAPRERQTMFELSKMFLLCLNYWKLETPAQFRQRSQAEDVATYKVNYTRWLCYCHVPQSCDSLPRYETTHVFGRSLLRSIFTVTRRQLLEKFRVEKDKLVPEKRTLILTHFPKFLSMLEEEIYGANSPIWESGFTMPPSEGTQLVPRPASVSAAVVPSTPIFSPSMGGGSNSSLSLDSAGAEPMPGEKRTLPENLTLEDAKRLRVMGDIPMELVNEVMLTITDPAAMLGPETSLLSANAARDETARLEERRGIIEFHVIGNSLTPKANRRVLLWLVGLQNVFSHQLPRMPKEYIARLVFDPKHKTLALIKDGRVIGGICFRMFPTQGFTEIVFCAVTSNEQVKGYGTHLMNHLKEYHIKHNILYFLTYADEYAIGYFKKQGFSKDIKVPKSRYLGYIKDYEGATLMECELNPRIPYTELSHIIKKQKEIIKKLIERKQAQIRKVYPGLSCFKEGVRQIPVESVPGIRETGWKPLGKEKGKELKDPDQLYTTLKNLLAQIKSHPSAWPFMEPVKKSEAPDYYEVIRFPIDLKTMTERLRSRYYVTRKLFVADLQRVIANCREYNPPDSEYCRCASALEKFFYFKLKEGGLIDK

The assay deals with Histone acetyltransferase KAT2A (Homo sapiens) (UniProt Q92830). In words: qHTS Assay for Inhibitors of GCN5L2. To be noted: GCN5L2 HAT assay, ThioGlo1 CoA-SH fluorescence; series mostly up to 58.9 µM; activity change, negative = inhibition: at the top concentration. From the text:
Histone acetyltransferase (HAT) enzymes transfer a […] group from acetyl-coenzyme A to the epsilon-amino group of conserved lysine residues of N-terminal histone tails. Acetylation results in charge neutralization of this positively charged amino acid, decreasing interactions with the […] backbone and making the DNA more accessible for transcription. HATs have been recognized as an emerging drug target for treatment of cancer, diabetes, asthma, chronic obstructive pulmonary disease, cardiac disease, and viral infection. Protein identified with HAT activity include the […] like 2 (GCN5L2, a.ka. Histone acetyltransferase KAT2A) which acetylates histone H3 at Lys9, 14, 18, 13, and to lesser extent histones H4 and H2B. This activates transcription of the gene by modulating chromatin structure and installing the acetyllysine recognition mark for bromodomain-containing coactivator proteins.
A quantitative high throughput screen was developed to identify small molecule inhibitors. The assay is based on the principle that it measures formation of reduced CoA with the pro-fluorescent maleimide derivative ThioGlo1 that becomes fluorescent upon reaction with the free thiol of CoA.
A large number of artifacts are expected in this primary screen, compounded by the assay format (fluorescent artifacts) and by the high top concentration tested for each substance. This BioAssay data deposition should be used with caution, and counterscreen and secondary assay validation is essential since very few actives from the primary screen are expected to be true inhibitors of GCN5L2.
[2] Yasgar, et al. Compound Management for Quantitative High-Throughput Screening. JALA. 2008 Apr;13(2):79-89.
[3] Inglese, et al. Quantitative high-throughput screening: a titration-based approach that efficiently identifies biological activities in large chemical libraries. Proc Natl Acad Sci. 1;103(31):11473-8. 2006. PMID: 16864780
NIH Molecular Libraries Probe Production Network [MLPCN]
NIH Chemical Genomics Center [NCGC]
Structural Genomics Consortium (SGC)
To each well of a 1,536w plate, 3ul of GCN5L2 (final concentration 20nM, in 50mM HEPES, 0.1mM EDTA (pH 7.5), 0.01% Tween-20 buffer) are added using a Kalypsys dispenser. Only buffer is added to some wells as a control. A Kalypsys pin-tool transferred 23nl of library compound solution in DMSO to each well, as well as the control inhibit garcinol. . Following a 15 min incubation of enzyme with compounds at room temperature, 1ul mixture of ThioGlo1 (50uM final), H3(1-25) peptide (75uM final), and Acetyl-CoA (70uM final) is added. Plates are read immediately on the ViewLux (PerkinElmer) (Ex340nm/Em540nm) for a 0 min read, incubated for 20 min at room temperature, and read again on the ViewLux with the same settings. The initial read was carried out to identify compounds that are potentially fluorescent.
For orientation: In qHTS, concentration-response curves come from the screen itself.
`COc1ccc(N2C(=O)/C(=C/c3ccco3)C(=O)NC2=S)cc1`: the Potency was 17.8 µM (active).

In the case of `Cc1cccc2c(CCN)c[nH]c12`, the Potency entry is “inactive”.

With `CN1CCCC(=C(c2cccs2)c2cccs2)C1`, the “activity change, negative = inhibition” value was -2.25% (inactive).

Consider `C[C@]12CC[C@@H]3c4ccc(O)cc4C[C@@H](CCCCCCCCCS(=O)CCCC(F)(F)C(F)(F)F)C3[C@@H]1CC[C@@H]2O` (some centres not stated), for which the “activity change, negative = inhibition” value is 34.1% (inactive).

On to `COc1ccc2c3c1OC1CC(O)C=C[C@@]31CCN(C)C2` (some centres not stated), for which the “activity change, negative = inhibition” value is -3.98% (inactive).

As to `CC(C)(c1ccc(OC[C@@H]2CO2)cc1)c1ccc(OC[C@H]2CO2)cc1`, the “activity change, negative = inhibition” value was -15.6% (inactive).

Consider `CCN(CC)c1nc(C)cc(OP(=S)(OC)OC)n1`, for which the “activity change, negative = inhibition” value was -9.1% (inactive).

Take `CCOc1ccc(S(=O)(=O)NCc2ccc3c(c2)OCO3)cc1C`: the “activity change, negative = inhibition” value is -4.01% (inactive).

As to `CN(C)C[C@H]1CCCC[C@]1(O)c1cccc(O)c1`, the “activity change, negative = inhibition” value is -5.12% (inactive).

Regarding `Cc1cccc2c3c(ccc12)C1=C(C(=O)C3=O)C(C)CO1` (configuration not stated), the Potency was 31.6 µM (active).

Regarding `O=C1CCc2cccc3c2N1CC3`, the Potency entry is “inactive”.

In the case of `CN(C)[C@@H]1C(=O)C(C(N)=O)=C(O)[C@@]2(O)C(=O)C3=C(O)c4c(O)cccc4[C@@](C)(O)C3CC12` (some centres not stated), the “activity change, negative = inhibition” value was 3.36% (inactive).

Turning to `C=CCN1CCC2(C)c3cc(O)ccc3CC1[C@@H]2C` (some centres not stated), the “activity change, negative = inhibition” value is -21.9% (inactive).

`C[C@]12O[C@H](C[C@@]1(O)C(=O)O)n1c3ccccc3c3c4c(c5c6ccccc6n2c5c31)CNC4=O`: the “activity change, negative = inhibition” value is 37.3% (inactive).

For `C[C@@H]1C[C@H]2CC[C@H](O2)[C@H](C)C(=O)O[C@@H](C)C[C@@H]2CC[C@@H](O2)[C@@H](C)C(=O)O[C@H](C)C[C@H]2CC[C@H](O2)[C@H](C)C(=O)O[C@@H](C)C[C@@H]2CC[C@@H](O2)[C@@H](C)C(=O)O1`, the Potency entry is “inactive”.

In the case of `CC(C)C(N)C(=O)OCCOCn1cnc2c(=O)[nH]c(N)nc21` (configuration not stated), the “activity change, negative = inhibition” value was -17% (inactive).

Consider `CC(C)(O)c1[se]c2ccccc2c1I`, for which the “activity change, negative = inhibition” value was -12% [at 88.6 µM] (inactive).

As for `CC(=O)c1c(O)c(C)c(O)c(Cc2c(O)c3c(c(C(=O)/C=C/c4ccccc4)c2O)OC(C)(C)C=C3)c1O`, the Potency result is “inactive and 11.2 µM (active)”.

As for `COC([CH2][Hg])CNC(=O)c1ccccc1OCC(=O)O` (configuration not stated), the Potency is 0.891 µM (active).

For `CCC(C)C(=O)O[C@@H]1C[C@@]2(C)C(c3ccoc3)OC(=O)CC23OC2(C)O[C@@]14[C@@]1(C)C(CC(=O)OC)C5(C)CC1(O)C(O)(C5OC(=O)C1(C)OC1C)C(OC(C)=O)[C@@]34O2` (some centres not stated), the “activity change, negative = inhibition” value was -8.65% (inactive).

With `CO[C@@H]1C[C@@H](C[C@H]2CC[C@H](C)[C@@H]([C@@H](C)C(=O)O)O2)O[C@]2(O[C@](C)([C@H]3CC[C@@](C)(C4OC([C@H]5O[C@@](O)(CO)[C@H](C)C[C@@H]5C)C[C@@H]4C)O3)C[C@H]2C)[C@@H]1C` (some centres not stated), the “activity change, negative = inhibition” value is -5.57% (inactive).

Take `CC(=O)[O][Sn]([c]1ccccc1)([c]1ccccc1)[c]1ccccc1`: the Potency was 4.47 µM (active).
